This is a sample that favours compounds with a hit; in the whole collection about 2.6% have one here.
TROY NFkB inh: blocks TROY-dependent signaling in reporter cells; AID 1347056; 0.98% of 360,000 active; Q293 LMP1-TROYcd NF-kB luciferase reporter, 4 h; inhibition, % at 10 µM;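 active = compounds whose plate-normalised and pattern-corrected inhibition of the luciferase reporter signal at the single screening dose is 50% or more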
TWEAK-Fn14 inh: TWEAK-Fn14 signaling inhibition. TWEAK-stimulated Fn14 reporter cells, luciferase luminescence, 8 h. inhibition, % at 10 µM. 2% of 360,000 active. AID 1159606; in the data active = inhibition above about 50%
EWS-Fli inh: inhibitors of EWS/Fli oncoprotein transcriptional activity; A673 NR0B1-luciferase reporter, viability-normalised; inhibition, % at 12.6 µM; 0.67% of 350,000 active; AID 651661;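 active = mean inhibition of at least 50% after viability correction, with every replicate also passing that limit; inconclusive = mean reaches 50% but only one of two replicates passes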;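 also: firefly luciferase signal divided by Alamar Blue viability fluorescence both relative to DMSO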
EBV LMP1 NFkB: Epstein-Barr LMP1 NF-kappaB reporter inhibition; inhibition, % at 12.5 µM; LMP1-induced NF-kappaB luciferase reporter cells, luminescence; 0.69% of 350,000 active; AID 504558; in the data active = inhibition above about 41%; inconclusive = no clear call, values can overlap the other calls
LGR2 inh: blocks bursicon-induced cAMP signaling via Drosophila LGR2; HEK293 LGR2, CRE-luciferase, bursicon-stimulated, 4 h; AID 720647; inhibition, % at 9.99 µM; 0.35% of 380,000 active;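 active = drop in luminescence signal, shown as inhibition above about 50% in the replicate tests, limit read from the data, passing the limit was not always enough; inconclusive = probably only some replicates passing the limit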;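 also: agonist challenge used bursicon conditioned medium at about half maximal strength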
Each line names hits and unclear results; the compound was inactive in the other large screens; ! = not active in a repeat.

O=C(c1ccc(CS(=O)Cc2ccccc2Cl)o1)N1CCN(c2cccc(Cl)c2)CC1 (stereo not drawn)	EBV LMP1 NFkB 69.6
c1ccc(-c2ccc3ncccc3n2)cc1	TROY NFkB inh 53 (no result: EBV LMP1 NFkB)
COc1ccccc1C=NN1C(=O)CSC1=S	none
Nc1nc2ccccc2n1/N=C/c1ccc(-c2ccccc2)o1	TWEAK-Fn14 inh 53 (no result: EWS-Fli inh, LGR2 inh)
CCC(=O)N1C[C@@H](C)[C@@H](OC)CN(C)C(=O)c2cc(NC(=O)C3CC3)ccc2OC[C@@H]1C	none (no result: TROY NFkB inh, TWEAK-Fn14 inh, EBV LMP1 NFkB)
C[C@@H]1CN([C@@H](C)CO)S(=O)(=O)c2ccc(C#CCN(C)C)cc2O[C@@H]1CN(C)C(=O)C1CC1	none (no result: TROY NFkB inh, TWEAK-Fn14 inh, EBV LMP1 NFkB)
COc1cccc(OC)c1C1=CC(=O)C[C@H](c2ccc3c(c2)OCO3)C1	none
OC(c1ccccc1)(c1ccccc1)C1CCN(CCCOc2cccc(C(F)(F)F)c2)CC1	LGR2 inh 106.2 (no result: TROY NFkB inh, TWEAK-Fn14 inh, EBV LMP1 NFkB)
CNC(=O)/C(C#N)=c1\s/c(=C/C(=O)OC)c(=O)n1-c1ccccc1	none (no result: EWS-Fli inh, LGR2 inh)
Cc1ccc(-c2nc(-c3nccc4ccccc34)oc2-c2ccccc2)cc1	TROY NFkB inh 63, LGR2 inh inconclusive
Cc1ccc([N+](=O)[O-])cc1N=Nc1c(C)[nH]n(C(N)=S)c1=O	none
O=C(Nc1cc(S(=O)(=O)N2CCOCC2)ccc1O)c1ccc(NS(=O)(=O)c2ccc(Cl)s2)cc1	none
COC(=O)[C@@]1(C)[C@H]2C(=O)N(Cc3ccccc3)C(=O)[C@H]2[C@H]2CN=C(SCc3ccc(Cl)cc3)N21	EBV LMP1 NFkB 70
OC(c1ccccc1)(c1ccccc1)C1CCN(CCCOc2ccc(F)cc2)CC1	none (no result: EBV LMP1 NFkB)
Cc1c(C)n(CC(O)CN2CCCCC2)c2ccccc12 (stereo not drawn)	none (no result: EWS-Fli inh, LGR2 inh)
Cc1ccc(C(=O)O/N=C(\N)c2ccccn2)cc1C	TROY NFkB inh 81, TWEAK-Fn14 inh 99, EWS-Fli inh 74, EBV LMP1 NFkB 56, LGR2 inh 98
COc1ccccc1-c1ccc([C@@H]2[C@@H](C#N)N[C@@H]2CO)cc1	none (no result: TROY NFkB inh, TWEAK-Fn14 inh, EBV LMP1 NFkB)
O=C1C=C(NCc2ccccc2)c2ccccc2C1=O	TWEAK-Fn14 inh 69, LGR2 inh 96
CC(C)(Oc1ccc(Cl)cc1)C(=O)NC1=NN(c2ccccc2)C(=O)C1	TROY NFkB inh 55 (no result: EWS-Fli inh)
CC(=O)NC(CCS(C)(=O)=O)C(=O)Nc1c(C)cccc1C (stereo not drawn)	none
CC1CC(C)C(=O)C(C(CC2CC(=O)NC(=O)C2)OC(=O)CC(=O)c2ccccc2)C1 (stereo not drawn)	TWEAK-Fn14 inh 51, EBV LMP1 NFkB 52, LGR2 inh 82
O=C1N/C(=C/c2ccc(N3CCOCC3)o2)C(=O)N1c1ccccc1	TWEAK-Fn14 inh 53 (no result: EWS-Fli inh)
CNc1c(C(=O)O)ccc2c1C(=O)c1ccccc1C2=O	none
O=C(C[C@H]1CC[C@H]2[C@@H](COC[C@H](O)CN2C(=O)c2ccccc2F)O1)NCc1ccc(Cl)c(Cl)c1	none (no result: TROY NFkB inh, TWEAK-Fn14 inh, EBV LMP1 NFkB)
Cc1ccc(C)c(S(=O)(=O)N2CCN(CC(=O)N3CCc4ccccc4C3)CC2)c1	EBV LMP1 NFkB 57 (no result: EWS-Fli inh)
O=C1Nc2cc(C(=O)NCCN3CCCCCC3)ccc2S/C1=C/c1ccccc1F	EWS-Fli inh 73
C[C@H](CO)N1C[C@H](C)[C@H](CN(C)Cc2ccc(-c3ccccc3)cc2)Oc2c(NS(=O)(=O)c3ccc(Cl)cc3)cccc2C1=O	none (no result: TROY NFkB inh, TWEAK-Fn14 inh, EBV LMP1 NFkB)
c1ccc(Nc2nc(NCc3ccco3)c3ccccc3n2)cc1	TWEAK-Fn14 inh 52
CO[C@@H]1CN(C)C(=O)c2ccc(NC(=O)C3CCOCC3)cc2OC[C@H](C)N(CC2CC2)C[C@H]1C	none (no result: TROY NFkB inh, TWEAK-Fn14 inh, EBV LMP1 NFkB)
COc1ccc(S(=O)(=O)N(C)C[C@@H]2Oc3ccc(N(C)C)cc3CC(=O)N([C@H](C)CO)C[C@@H]2C)cc1	none (no result: TROY NFkB inh, TWEAK-Fn14 inh, EBV LMP1 NFkB)
O=C(N/N=C\c1ccc([N+](=O)[O-])s1)c1cncc(Br)c1	TWEAK-Fn14 inh 52.6 (no result: LGR2 inh)
COc1ccc(Nc2nc(S(=O)(=O)c3ccc(C)cc3)c(Cl)s2)cc1	none
CC(C)NC(=O)Nc1ccc2c(c1)CC(=O)N([C@@H](C)CO)C[C@@H](C)[C@@H](CN(C)S(=O)(=O)c1cccs1)O2	none (no result: TROY NFkB inh, TWEAK-Fn14 inh, EBV LMP1 NFkB)
Cn1c(/C=C/c2ccc([N+](=O)[O-])o2)nc2ccccc2c1=O	EBV LMP1 NFkB 88 (no result: EWS-Fli inh, LGR2 inh)
CCOc1ccc(NC(=O)c2cc(OC)nc3ccccc23)cc1	none
O=C(NCCC1=CCCCC1)C1CCN(S(=O)(=O)N2CCCC2)CC1	none
CCN1CCN(c2nc(-c3ccccc3Cl)nc3ccccc23)CC1	TWEAK-Fn14 inh 68
CCC(C)Sc1cc(-c2nc3ccc(C)cn3c2NCc2ccccc2)ccc1OC (stereo not drawn)	TWEAK-Fn14 inh 78.2!
O=S(=O)(c1cccc(NC(=S)N2CCN(c3cccc(Cl)c3)CC2)c1)C(F)F	TWEAK-Fn14 inh 83
COc1ccc(-c2cc3nc4n(c(=O)c3s2)CCC4)cc1	TROY NFkB inh 62, TWEAK-Fn14 inh 95, EWS-Fli inh inconclusive, EBV LMP1 NFkB 52, LGR2 inh 87
COc1ccc(Cl)cc1NC(=O)c1cnc2sccn2c1=O	none
Cc1ccc(S(=O)(=O)N(C)C[C@H]2Oc3ccc(NC(=O)c4ccncc4)cc3CC(=O)N([C@H](C)CO)C[C@H]2C)cc1	none (no result: TROY NFkB inh, TWEAK-Fn14 inh, EBV LMP1 NFkB)
COc1ccc(CNc2ccc(Br)cc2)cc1	none
COc1cccc(C(=O)OCn2nnc3ccccc3c2=O)c1OC	EBV LMP1 NFkB 53 (no result: LGR2 inh)
COc1ccc2nc(SCCOC(=O)Nc3ccc(Cl)cc3)nc(C)c2c1	TWEAK-Fn14 inh 51 (no result: EWS-Fli inh)
CCCC#Cc1ccc2c(c1)[C@@H]1[C@@H](CCN1S(=O)(=O)c1ccc(F)cc1)[C@H](CO)N2	none (no result: TROY NFkB inh, TWEAK-Fn14 inh, EBV LMP1 NFkB)
CC(=O)c1ccc(Sc2nnnn2-c2ccccc2)c([N+](=O)[O-])c1	TWEAK-Fn14 inh 98, LGR2 inh 76
C=C1CC(COc2ccc3c(C)c(Cl)c(=O)oc3c2)(c2ccccc2)OC1=O (stereo not drawn)	TROY NFkB inh 76, TWEAK-Fn14 inh 83, EWS-Fli inh inconclusive, LGR2 inh 49
COc1ccc(/C=C2\CCc3ccccc3C2=O)cc1OC	none (no result: EWS-Fli inh)
Oc1cc(NCc2ccc(Cl)cc2)cc2cccnc12	EBV LMP1 NFkB 47

Assay outcomes from PubChem BioAssay.
